Screening results (PubChem)
An excerpt weighted towards active compounds, which were near 2.2% of everything screened.
aSyn UTR inh: 5' untranslated region of α-synuclein, MLPCN primary screen; alpha-synuclein 5'UTR reporter, inhibitor activity; inhibition, % (tested at 7.5 µM); actives 0.82% (n = 300,000); AID 1813; in the data active means inhibition above about 60%;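 further: H4 neuroglioblastoma cells stably carrying SNCA 5'UTR luciferase fusion; 0% = DMSO wells and 100% = positive control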
KLF5 inhibitor: inhibitors of KLF5 expression | DLD-1 KLF5 promoter-luciferase reporter, luminescence | inhibition, % at 5 µM | actives 0.23% (n = 290,000) | AID 1700;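 active means inhibition above a per-plate limit of that plate's mean compound inhibition plus 3 SD, cut at about 60% in these data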;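 further: 0% = DMSO wells and 100% = LY294002 at 200 µM; higher means less KLF5 promoter-driven luciferase light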
IEC-6 tox: IEC-6 cytotoxicity, counter-screen for KLF5 inhibitors; luminescence viability; actives 0.78% (n = 290,000); inhibition, % at 5 µM;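 further: 0% = plate median of test compound wells and 100% = cytotoxic reference compound wells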
BaF3 parental: counter-screen for JAK2V617F inhibitors: parental Ba/F3 viability inhibitors; AID 1486; actives 1.1% (n = 220,000); CellTiter-Glo ATP luminescence; inhibition, % at 5.6 µM;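 active means inhibition above a per-campaign cutoff, the mean inhibition of all tested compounds plus 3 SD, cut at about 27% in these data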;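 further: 0% = DMSO wells and 100% = JAK Inhibitor I control wells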
APP 5UTR inh: APP translation inhibition; AID 1285; inhibition, % at 2 µM; SH-SY5Y APP 5'UTR-luciferase reporter, luminescence; actives 0.82% (n = 190,000);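 active means inhibition above a set limit, derived from the sample mean plus 3 SD, cut at about 45% in these data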
Ba/F3 V617F tox: lowers viability of Ba/F3 cells expressing EpoR and JAK2V617F; inhibition, % at 5.6 µM; actives 1.1% (n = 220,000); ATP luminescence;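 active means inhibition above the campaign mean plus 3 SD over all tested compounds, cut at about 24% in these data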;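 further: cytokine-independent growth of Ba/F3 cells driven by EpoR plus mutant JAK2; 0% = DMSO-treated cells and 100% = JAK inhibitor I control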
IEC-6 tox confirm: IEC-6 cytotoxicity, confirmation assay. shares compounds with IEC-6 tox. actives 63% (n = 1,900). inhibition, % at 5 µM. IEC-6 rat intestinal epithelial viability, luminescence;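 further: 0% = vehicle and 100% = reference cytotoxic drug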
An asterisk follows results filed as active. Unless noted, no stated cut-off is given here; in the data, active means inhibition above about 22%; inactive means the rest.

CCOC(=O)c1ccccc1NC(=O)Cn1c(-c2nonc2N)nc2ccccc21 was read as aSyn UTR inh 73*, KLF5 inhibitor 45, IEC-6 tox 77*, BaF3 parental 75*, APP 5UTR inh 94*, Ba/F3 V617F tox 79* and IEC-6 tox confirm 52*.
O=C(CCSc1nc(-c2ccco2)cc(C(F)(F)F)n1)NCCN1CCOCC1 was read as aSyn UTR inh -4, KLF5 inhibitor -5, IEC-6 tox -3, BaF3 parental 0, APP 5UTR inh -14 and Ba/F3 V617F tox -3.
For CC(=O)Nc1ccc(NC(=O)c2nc(S(=O)(=O)Cc3ccccc3)ncc2Cl)cc1 the results were aSyn UTR inh 2, KLF5 inhibitor 19, IEC-6 tox 26* and IEC-6 tox confirm 1.
Cc1nc2cc(NC(=O)c3ccc([N+](=O)[O-])s3)ccc2s1 was read as aSyn UTR inh 77*, KLF5 inhibitor 29, IEC-6 tox 30* and IEC-6 tox confirm 19.
Screening COc1ccc(CC(=O)N/N=C(\C)CC(=O)Nc2ccc3c(c2)OCCO3)cc1OC returned aSyn UTR inh -11, KLF5 inhibitor 2 and IEC-6 tox -2.
For CSCCC(NS(=O)(=O)c1ccc2[nH]c(=O)c(=O)[nH]c2c1)C(=O)O (configuration not stated) the results were aSyn UTR inh 1, KLF5 inhibitor 14, IEC-6 tox 5, BaF3 parental -2, APP 5UTR inh -6 and Ba/F3 V617F tox -2.
For COc1cc2ncnc(NCc3cccc(Cl)c3)c2cc1OC the results were aSyn UTR inh 17, KLF5 inhibitor 7, IEC-6 tox 33*, BaF3 parental 2, APP 5UTR inh 10, Ba/F3 V617F tox 1 and IEC-6 tox confirm 37*.
For COc1cc(OC)c2cc[nH]c2c1 the results were aSyn UTR inh 15, KLF5 inhibitor 0, IEC-6 tox 1, BaF3 parental 0, APP 5UTR inh -11 and Ba/F3 V617F tox -4.
Screening C=CCOc1ccc(C2/C(=C(/O)c3ccc(OC)cc3)C(=O)C(=O)N2CCN2CCNCC2)cc1 (configuration not stated) returned aSyn UTR inh 3, KLF5 inhibitor -21 and IEC-6 tox -2.
Screening COC(=O)c1ccc(Nc2cc(C)nc3ccc(C)cc23)cc1 returned aSyn UTR inh 53, KLF5 inhibitor 35, IEC-6 tox 26*, BaF3 parental 3, Ba/F3 V617F tox 11 and IEC-6 tox confirm 27*.
`Cc1ccc(OCCn2cnc3cc([N+](=O)[O-])ccc3c2=O)cc1` gave aSyn UTR inh 2, KLF5 inhibitor 2, IEC-6 tox 12, BaF3 parental 5, APP 5UTR inh -8 and Ba/F3 V617F tox 2.
O=C(C#Cc1ccccc1)c1ccco1 was read as aSyn UTR inh -141, KLF5 inhibitor 54, IEC-6 tox 101* and IEC-6 tox confirm 28*.
Screening CCN(CC(=O)NCc1ccc(F)cc1)C(=O)/C=C/c1ccc(OC)cc1 returned aSyn UTR inh 0, KLF5 inhibitor -26 and IEC-6 tox 3.
Screening CC(C)(C)c1ccc(C(=O)NNC(=S)NC(=O)c2cccnc2)cc1 returned aSyn UTR inh 60, KLF5 inhibitor 27, IEC-6 tox 30* and IEC-6 tox confirm 23*.
For Cn1cnc(Sc2ncnc3nc[nH]c23)c1[N+](=O)[O-] the results were aSyn UTR inh 31, KLF5 inhibitor -17, IEC-6 tox 39*, BaF3 parental 36*, Ba/F3 V617F tox 59* and IEC-6 tox confirm 36*.
`CN(c1ccccc1C(=O)O)S(C)(=O)=O` gave aSyn UTR inh -18, KLF5 inhibitor 7, IEC-6 tox 2, BaF3 parental 6, APP 5UTR inh -9 and Ba/F3 V617F tox 2.
CC1(C)Cc2nc3sc4c(SCC(=O)NCc5ccccc5)ncnc4c3cc2CO1 was read as aSyn UTR inh 64*, KLF5 inhibitor 15, IEC-6 tox 48*, BaF3 parental 36*, APP 5UTR inh 67*, Ba/F3 V617F tox 53* and IEC-6 tox confirm 51*.
Screening COc1ccc(S(=O)(=O)N(CC(=O)NCc2ccco2)c2ccccc2OC)cc1 returned aSyn UTR inh -3, KLF5 inhibitor 10 and IEC-6 tox -2.
`CC(C)c1ccc(/C=N/Nc2cc(N3CCOCC3)nc(N3CCOCC3)n2)cc1` gave KLF5 inhibitor -18, IEC-6 tox -2, BaF3 parental 4, APP 5UTR inh -4 and Ba/F3 V617F tox 0.
`CC(Cc1ccccc1)Nc1ncnc2c1ncn2C1OC(CO)C(O)C1O` (configuration not stated) gave aSyn UTR inh -23.
For O=C(Nc1ccccc1N1CCN(C(=O)c2ccc(Cl)cc2)CC1)c1ccc([N+](=O)[O-])o1 the results were aSyn UTR inh -30, KLF5 inhibitor -31, IEC-6 tox 33* and IEC-6 tox confirm 12.
For CC1=CC(C)C(C(=O)O)C(C(=O)O)C1 (configuration not stated) the results were aSyn UTR inh 9, KLF5 inhibitor 4, IEC-6 tox -1, BaF3 parental 1, APP 5UTR inh 18 and Ba/F3 V617F tox -3.
Screening O=C(NC1CCCCC1)c1ccc([N+](=O)[O-])o1 returned aSyn UTR inh -79, KLF5 inhibitor -10, IEC-6 tox 68* and IEC-6 tox confirm 7.
Screening C(#Cc1ccc(C#CCN2CCCC2)cc1)CN1CCCC1 returned aSyn UTR inh -8, KLF5 inhibitor -1, IEC-6 tox 2, BaF3 parental 8, APP 5UTR inh -2 and Ba/F3 V617F tox 5.
Cc1cc(NCc2ccccn2)n2ncc(-c3ccccc3)c2n1 was read as aSyn UTR inh -155, KLF5 inhibitor -41, IEC-6 tox 84*, BaF3 parental 6, Ba/F3 V617F tox 0 and IEC-6 tox confirm 31*.
C/C(=N\Nc1ncnc2sc(C)c(C)c12)c1ccccn1 was read as aSyn UTR inh 105*, KLF5 inhibitor 24, IEC-6 tox 91* and IEC-6 tox confirm 94*.
